# TWEAK Fn14 block = inhibitors of TWEAK-Fn14 signaling, primary screen, luciferase reporter cells, uHTS; AID 1159606, 2016; hit rate 2% among 360,000; TWEAK-stimulated Fn14 reporter cells, luciferase luminescence, 8 h; inhibition, % at 10 µM; in the data active means inhibition above about 50%
# HIF-2a inh = HIF-2a reporter inhibitors, primary screen, luminescence, 786-0 RCC cells | 786-0 RCC cells HIF-2a reporter, luciferase luminescence, overnight | inhibition, % at 18.8 µM | hit rate 0.72% among 360,000;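 active means inhibition of the luminescence signal of 40% or more relative to plate controls, in a single-dose primary screen at 18.75 µM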
# TROY NFkB inh = inhibitors of TROY-driven NF-kB signaling, primary screen, Q293 LMP1-TROYcd cells, NF-kB luciferase, uHTS | Q293 LMP1-TROYcd NF-kB luciferase reporter, 4 h | inhibition, % at 10 µM | hit rate 0.98% among 360,000;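 active means compounds whose plate-normalised and pattern-corrected inhibition of the luciferase reporter signal at the single screening dose is 50% or more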
# Peg3 prom inh-1 = Peg3 promoter-driven luciferase inhibitors, primary screen, cell-based, HeLa, luciferase luminescence. HeLa PEG-Prom luciferase reporter, overnight. inhibition, % at 20 µM. hit rate 1.7% among 360,000;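 active means inhibition of at least 50% at 20 µM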
# KKLEB tox = cytotoxicity in KKLEB CF airway cells, primary screen, cytotoxicity control for CF NF-kB inhibitor project, cell-based, uHTS, fluorescence assay plates; KKLEB CF airway cells viability, ATPlite luminescence, overnight; stronger effect = lower value; cells stimulated with P. aeruginosa culture filtrate; activity change (cytotoxicity), % at 5 µM; hit rate 0.36% among 360,000;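 active means corrected activity change at or below -50% at 5 µM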
# CF NFkB inh = inhibitors of PAF-induced NF-kB signaling, primary screen, cell-based, GFP fluorescence, uHTS; AID 588850, 2011; hit rate 0.86% among 360,000; inhibition, % at 5 µM; KKLEB NF-kB-GFP reporter, GFP fluorescence overnight;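 active means at least 50% inhibition at 5 µM, scaled per plate between neutral and stimulator controls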;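 further: PAF is a Pseudomonas aeruginosa culture filtrate used as stimulus; plate controls were PAF-stimulated DMSO wells for no effect and unstimulated DMSO wells for full effect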
# Peg3 prom inh-2 = Peg3 promoter reporter inhibitors, retest, confirmation, cell-based, HeLa, luciferase reporter, single concentration. HeLa PEG-Prom luciferase reporter, luminescence, overnight. hit rate 84% among 1,300. inhibition, % at 20 µM. shares compounds with Peg3 prom inh-1;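 active means at 20 µM dose, 40% or more inhibition averaged across four replicates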
# Mdm2 MdmX conf = retested Mdm2-MdmX interaction blockers, confirmation, cell-based, luminescence, single concentration, set 2; shares compounds with HIF-2a inh; SaOS-2 split-luciferase Mdm2/MdmX complementation; inhibition, % at 8 µM; hit rate 99% among 740; AID 504601, 2011;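 active means mean inhibition of the luminescence signal across two replicates at or above 26 percent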
# HIF-2a conf = HIF-2a reporter inhibitor retest, confirmation, luminescence, 786-0 RCC cells; shares compounds with HIF-2a inh; HIF-2a luciferase reporter luminescence, overnight; inhibition, % at 18.8 µM; hit rate 56% among 1,800; AID 651580, 2012;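 active means mean inhibition across four replicates of at least 40 percent at the single tested concentration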
# HIF-1a counter = HIF-1a luciferase reporter signal reduction – MiaPaCa-2 cells, single concentration, counter-screen for HIF-2a inhibitor project, confirmation. shares compounds with HIF-2a inh. MiaPaCa-2 HIF-1a luciferase reporter, desferoxamine, overnight. inhibition, % at 18.8 µM. hit rate 72% among 1,800;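 active means mean inhibition of the reporter signal across four replicates at the single tested dose of 50% or more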
# Starred values were filed as active, the others as inactive; / = no result given. This is a sample that favours compounds with a hit; in the whole collection about 4% have one here.
SMILES,TWEAK Fn14 block,HIF-2a inh,TROY NFkB inh,Peg3 prom inh-1,KKLEB tox,CF NFkB inh,Peg3 prom inh-2,HIF-2a conf,HIF-1a counter,others
CS(=O)(=O)N(CC(=O)N/N=C/c1cccc2c1OCCO2)c1ccccc1Br,-13.2,15.7,-6.7,17.4,-2.9,8.8,/,/,/,
Clc1cccc(-c2nc(-c3ccccn3)no2)c1,97.2*,52.9*,69.8*,62.1*,-25.2,-30.3,52.1*,71.8*,64.6*,
C=C[C@]1(C)C=C2CCC3[C@](C)(CCC[C@@]3(C)C(=O)O)C2CC1 (some centres not stated),26.4,8.8,24.8,10.2,6.4,22.3,/,/,/,
C[C@H](CO)N1C[C@H](C)[C@H](CN(C)C(=O)c2ccccc2)Oc2cc(Br)ccc2S1(=O)=O,-4.8,10.4,-15.1,-5.7,2.9,-2.1,/,/,/,
COCCn1c(C)cc(C(=O)COc2ccc(C)nc2[N+](=O)[O-])c1C,10.9,74.5*,9.4,65.8*,4.8,-18.8,72.3*,76.5*,85.1*,
CC(=O)Nc1cccc(NC(=O)c2cc(-c3cccnc3)nc3ccc(Cl)cc23)c1,24.4,4.3,-0.1,56.9*,-17.7,17.4,47.3*,/,/,
CCOC(=O)C1(C(=O)OCC)C(C(=O)c2ccccc2)C1c1ccccc1 (configuration not stated),-2.1,13.4,-13.7,22.8,0.3,-0.2,/,/,/,
CCOc1ccc2c(C)nc(NC3=NC(C)(C)C=C(C)N3)nc2c1,-40.6,-4.3,-10.5,40.3,1.0,-1.6,/,/,/,
CC(C)(C)c1ccc(CC(=O)N2CCC2(C)C(=O)NS(=O)(=O)c2cccs2)cc1 (configuration not stated),-11.4,5.4,5.4,5.6,3.5,-10.6,/,/,/,
C=CCn1c(C)cc(C(=O)COc2ccc(C)nc2[N+](=O)[O-])c1C,65.1*,68.2*,13.2,61.0*,2.1,14.1,69.1*,67.8*,89.0*,
CCOc1cc(/C=N/N=C(N)N)ccc1OCc1ccc(Cl)cc1,10.2,97.5*,-14.2,99.1*,-24.3,6.3,96.8*,-11.2,107.0*,
O=C(C1CCCCC1)N1C[C@H](n2cc(C3CC3)nn2)[C@@H](O)C[C@@H]1c1ccc(Cl)cc1,15.4,5.0,-5.6,6.5,-3.0,-6.5,/,/,/,
COc1ccc(C2c3c(ncn(CCCN4CCOCC4)c3=N)Oc3ccc4ccccc4c32)cc1OC (configuration not stated),-18.7,9.5,10.9,69.2*,8.0,27.0,85.5*,/,/,
O=C(NCCc1ccccc1Cl)c1ccc2nc3ccccc3c(=O)n2c1,23.2,-88.7,14.1,18.5,10.1,-58.4,/,/,/,
COc1ccc(N2C(=O)CC(Sc3nc(C)cc(C)c3C#N)C2=O)cc1 (configuration not stated),-9.1,-126.8,1.7,-45.7,-24.5,14.0,/,/,/,
COc1ccc(-c2ccc3c(c2)[C@@H]2C[C@H](N(C)C(=O)Nc4ccccc4)[C@H]([C@H](C)O)C(=O)N2CC3)cc1,3.2,-11.4,4.5,1.1,-2.5,1.5,/,/,/,
N#C/C(=C\c1cccc([N+](=O)[O-])c1)C(=O)NCc1ccc(Cl)cc1,9.2,65.7*,-16.5,111.2*,0.2,4.7,96.2*,59.8*,105.6*,
CCc1ccc(/C=C2\SC(=S)N(CCCC(=O)Nc3ccccn3)C2=O)cc1,40.9,95.6*,71.5*,81.5*,-2.2,2.6,79.7*,/,/,Mdm2 MdmX conf=95.2*

# Screening results deposited in PubChem by Sanford-Burnham Center for Chemical Genomics.
